Growth data for 14 compounds are collected here from PubChem BioAssay (NCI).

The panel holds about 83,000 compounds, 20% with a hit somewhere; the sample as a whole holds those more often.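 Growth was measured after 48 h exposure to one concentration of compound in 96-well plates. Values under 10 count as active.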 Unmarked numbers belong to inactive results. The source made the active and inactive calls.

What all share (experiment): NCI-60 one-dose screen, 48 h (100 = growth as untreated, 0 = no growth, -100 = all killed)
One experiment relates to NCI-H23 lung. As to conditions: 10 µM unless noted.
The next experiment has as its system NCI-H322M lung. To be noted: 10 µM unless noted.
For the next experiment, the system named is HOP-62 NSCLC. As to conditions: 10 µM unless noted.
For the next experiment, the system named is NCI-H460 lung. As to conditions: 10 µM unless noted.
A further experiment has as its system HOP-92 NSCLC. As to conditions: 10 µM unless noted.
The subject of a further experiment is A549/ATCC NSCLC. As to conditions: 10 µM unless noted.
In another experiment the test system is 786-0 renal. As to conditions: 10 µM unless noted.
In another experiment the test system is COLO 205 colon. As to conditions: 10 µM unless noted.
Another experiment has as its system NCI-H522 lung. As to conditions: 10 µM.

In the case of `COc1cc(-c2nc(SC(C)C)nc(Nc3cccc(C)c3)c2C#N)cc(OC)c1OC`, the growth in the experiment with NCI-H23 lung is 103%; in the experiment on NCI-H322M lung, 107%; in the experiment on HOP-62 NSCLC, 103%; in the experiment with NCI-H460 lung, 108%; in the experiment on HOP-92 NSCLC, 106%; with A549/ATCC NSCLC, 91%. Besides, the growth with 786-0 renal and in the experiment with COLO 205 colon was 109% each time.
With `COc1cc(/C=N/NC(=O)c2cnn3c2NC(c2ccccc2)C3)ccc1OC1CCCC1` (configuration not stated), the growth with NCI-H23 lung is 50%; with NCI-H322M lung, 32.9%; with HOP-62 NSCLC, 35.1%; in the experiment on NCI-H460 lung, 2.88% (active); in the experiment on HOP-92 NSCLC, 45.7%; in the experiment with NCI-H522 lung, 11.7%. For the same compound, the growth is 40.6% with A549/ATCC NSCLC and 9.01% (active) with 786-0 renal.
As for `O=c1[nH]c(-c2ccncc2)nc2sc3c(c12)CCCCCC3`, the growth was 88.5% with NCI-H23 lung; 59.4% with NCI-H322M lung; 52.2% with HOP-62 NSCLC; 30.4% with NCI-H460 lung; -25.1% (active) with HOP-92 NSCLC; 43.7% with A549/ATCC NSCLC. Further, the growth is 80.4% with 786-0 renal and 106% in the experiment on COLO 205 colon.
For the compound `COc1ccc(OC2=CC(=O)c3ccc(C)nc3C2=O)cc1`, the growth in the experiment with NCI-H23 lung was 65.7%; with NCI-H322M lung, 102%; in the experiment with HOP-62 NSCLC, 89.1%; in the experiment with NCI-H460 lung it was 86.1%; in the experiment on HOP-92 NSCLC it was 122%; in the experiment with NCI-H522 lung, 55.2%. Further, the values for the growth with A549/ATCC NSCLC and in the experiment on 786-0 renal were 96.4% and 109%, respectively.
With `CCC(C)Oc1cc(/C=N/NC(=O)c2cnn3c2NC(c2ccccc2)C3)ccc1OC` (configuration not stated), the growth is 58% in the experiment on NCI-H23 lung; 45% in the experiment on NCI-H322M lung; 37.2% in the experiment on HOP-62 NSCLC; 11.5% with NCI-H460 lung; 71.8% with HOP-92 NSCLC; 10.7% with NCI-H522 lung. Moreover, the growth in the experiment with A549/ATCC NSCLC is 43.6%; with 786-0 renal, 47.6%.
With `COc1ccc(/C=C/C(=O)N2CCC(O)CC2)cc1OC1CCCC1`, the growth in the experiment with NCI-H23 lung was 103%; with NCI-H322M lung, 108%; in the experiment on HOP-62 NSCLC, 95.1%; in the experiment with NCI-H460 lung it was 104%; in the experiment on HOP-92 NSCLC, 95.7%; in the experiment with NCI-H522 lung it was 87.1%. Moreover, the results for the growth with A549/ATCC NSCLC and in the experiment with 786-0 renal were 91.4% and 104%, respectively.
As to `Cc1ccc(N=c2nc3sc4c(C)ccc(C)c4n3c(N)c2C#N)cc1`, the growth in the experiment with NCI-H23 lung is 90.2%; with NCI-H322M lung it was 113%; in the experiment on HOP-62 NSCLC, 101%; in the experiment with NCI-H460 lung, 105%; with HOP-92 NSCLC, 76.6%; in the experiment on A549/ATCC NSCLC it was 100%. In addition, the figures for the growth with 786-0 renal and in the experiment on COLO 205 colon were 101% and 108%, respectively.
On to `COc1ccc(S(=O)(=O)c2ccc(C(N)=O)cc2)cc1NC(=O)c1[nH]c(C)c2c1CCCCC2=O`, for which the growth in the experiment with NCI-H23 lung is 58.7%; in the experiment on NCI-H322M lung, 68.5%; in the experiment on HOP-62 NSCLC, 38.8%; with NCI-H460 lung it was 70.3%; in the experiment on HOP-92 NSCLC, 23.6%; with NCI-H522 lung it was 42.7%. The growth in the experiment with A549/ATCC NSCLC was 87.7%; with 786-0 renal, 60%.
For the compound `Nc1nc(-c2ccnc(Cl)c2)nn1-c1nc2ccccc2s1`, the growth in the experiment on NCI-H23 lung is 101%; with NCI-H322M lung it was 100%; in the experiment on HOP-62 NSCLC, 99.5%; in the experiment on NCI-H460 lung, 107%; in the experiment on HOP-92 NSCLC, 103%; with A549/ATCC NSCLC, 103%. For the same compound, the growth was 109% in the experiment with 786-0 renal and 116% with COLO 205 colon.
Regarding `O=c1[nH]c(-c2ccccn2)nc2sc3c(c12)CCCCCC3`, the growth with NCI-H23 lung was 48.7%; in the experiment on NCI-H322M lung, 46.8%; in the experiment with HOP-62 NSCLC, 43%; in the experiment with NCI-H460 lung it was 15.9%; in the experiment on HOP-92 NSCLC it was -2.86% (active); in the experiment with A549/ATCC NSCLC it was 23.2%. The growth in the experiment with 786-0 renal was 46.1%; in the experiment on COLO 205 colon, 33%.
With `CN(C)c1ccc(/C=C(\C#N)c2cc3ccccc3n2C)cc1`, the growth with NCI-H23 lung was 34.6%; in the experiment on NCI-H322M lung, 49.7%; in the experiment on HOP-62 NSCLC, 62.1%; in the experiment on NCI-H460 lung, 5.38% (active); with HOP-92 NSCLC it was 72.5%; in the experiment with A549/ATCC NSCLC it was 24.6%. The growth in the experiment with 786-0 renal is 38.6%; in the experiment with COLO 205 colon it was -17.2% (active).
On to `Cc1c(C)n(CC(O)CNC2CCCCC2C)c2ccccc12` (configuration not stated), for which the growth in the experiment on NCI-H23 lung was -19.7% (active); in the experiment with NCI-H322M lung, 31.7%; in the experiment with HOP-62 NSCLC, -71.3% (active); in the experiment with NCI-H460 lung, 11.2%; in the experiment on HOP-92 NSCLC it was -60% (active); in the experiment on A549/ATCC NSCLC, -31.4% (active). In addition, the growth in the experiment with 786-0 renal and with COLO 205 colon was -84.7% (active) throughout.
As to `COc1cccc(OC)c1OC(=O)c1ccccc1`, the growth was 100% in the experiment with NCI-H23 lung; 109% with NCI-H322M lung; 110% with HOP-62 NSCLC; 102% with NCI-H460 lung; 82.5% with HOP-92 NSCLC; 95.5% in the experiment on NCI-H522 lung. In addition, the growth with A549/ATCC NSCLC is 96.5%; in the experiment on 786-0 renal, 106%.
`O=c1oc2ccccc2cc1-c1csc(N=Nc2c(O)[nH]c3ccc(Br)cc23)n1`: the growth in the experiment with NCI-H23 lung is 98.6%; in the experiment with NCI-H322M lung, 102%; in the experiment with HOP-62 NSCLC it was 104%; in the experiment on NCI-H460 lung, 100%; in the experiment with HOP-92 NSCLC, 123%; with NCI-H522 lung it was 99.5%. Also, the growth with A549/ATCC NSCLC is 93.8%; with 786-0 renal it was 103%.
